Screens: PubChem, National Center for Advancing Translational Sciences (NCATS)
Compounds with a hit are over-represented: about 3.8% of the library has one in this group of screens.
Nrf2 block = Nrf2 qHTS screen for inhibitors. A549 ARE-Fluc reporter, luciferase luminescence, 18-24 h. Potency, µM (series often up to 46 µM), inactives show at the highest dose activity change, negative = inhibition, most hits filed as inhibitors. actives 2.1% (n = 360,000); note: % is set by controls: 0 for no effect and ±100 for the full control effect; nearly all actives have a fitted effect of over 60% in size
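In this cell-based qHTS, ARE-driven firefly luciferase in A549 cells reports Nrf2 activity; the luminescent signal after BugLite lysis is the measured value, with a prior CellTiter-Fluor read for cell health.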
S2 tox = Viability Counterscreen for Primary qHTS for Inhibitors of ATXN expression; S2 cells (HEK-293 line with an ATXN2-luciferase reporter) viability, CellTiter-Fluor protease fluorescence, 24 h; Potency, µM (doses to about 56.7 µM), usual class: cytotoxic; actives 0.49% (n = 400,000); AID 651635, 2014; note: nearly all actives have a fitted effect of over 40% in size
TGFb inhibitor = qHTS for Inhibitors of TGF-b | Potency, µM (highest dose often 46.1 µM), for the others: at the highest dose activity, negative = inhibition, most hits filed as inhibitors | actives 1.2% (n = 410,000) | HepG2 CAGA-GFP TGF-b/SMAD3 reporter, GFP fluorescence, 18 h; TGF-beta stimulated, 500 pg/mL final; note: % is set by controls: 0 for no effect and ±100 for the full control effect; nearly all actives have a fitted effect of over 65% in size
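HEPG2 CAGA-GFP cells (1000/well, DMEM with 1% FBS) were pre-incubated 2 h at 37 degrees C, given compound by pin tool, then stimulated with TGF-beta at 500 pg/mL final for 18 h before per-cell GFP fluorescence imaging.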
A549 tox = Nrf2 qHTS screen for inhibitors: counterscreen for cytotoxicity; A549 ARE-Fluc cells, CellTiter-Fluor viability, 18-24 h; Potency, µM (top dose mostly 46 µM), without a hit: top-dose activity change, negative = cytotoxicity, most hits filed as inhibitors; actives 0.16% (n = 390,000); AID 504648, 2011; note: % is set by controls: 0 for no effect and ±100 for the full control effect
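A549 ARE_Fluc cells in 5% FBS OPTI-MEM were exposed to compounds in concentration-response for 18-24 h at 37 deg C. Viability was read by CellTiter-Fluor fluorescence (Ex 405/Em 525) after 30 min, before the luciferase read.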
ATXN2 expr inh = Primary qHTS for Inhibitors of ATXN expression. Potency, µM (highest dose often 57 µM), without a hit: at the highest dose activity change, negative = inhibition, usual class: inhibitors. HEK-293 ATXN2-luciferase reporter, luminescence, 24 h. actives 0.72% (n = 360,000); note: % is set by controls: 0 for no effect and ±100 for the full control effect; nearly all actives have a fitted effect of over 55% in size
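ATXN2-luciferase reporter cells (luciferase flanked by upstream and downstream ATXN2 gene portions) were treated 24 h at 37 °C with compounds at up to 57 uM. SteadyGlo luminescence gave expression; GF-AFC fluorescence gave viability.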
HepG2 tox-1 = qHTS for Inhibitors of TGF-b: Cytotox Counterscreen; Potency, µM (titrated, usually from 46.1 µM), for the others: at the highest dose activity change, negative = cytotoxicity, hits mostly cytotoxic; AID 588856, 2011; HepG2 CAGA-GFP viability, ATP luminescence, 18 h; actives 0.76% (n = 410,000)
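HepG2 CAGA-GFP cells (1000/well, DMEM with 1% FBS) received compound, then TGF-beta at 500 pg/mL final, and were incubated 18 hours at 37 degrees C. Viability was read by CellTiter-Glo luminescence. Media-only wells were set as complete cell-killing and DMSO as no toxicity.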
TGFb confirm = qHTS for Inhibitors of TGF-b: Confirmation of Cherry Picks; shares compounds with TGFb inhibitor; HepG2 CAGA-GFP TGF-b reporter, GFP fluorescence, 18 h; cells stimulated with TGF-beta, 500 pg/mL; Potency, µM (highest dose often 46.1 µM), inactives show top-dose activity, negative = inhibition, usual class: inhibitors; actives 63% (n = 1,600); AID 720534, 2013; note: % is set by controls: 0 for no effect and ±100 for the full control effect; nearly all actives have a fitted effect of over 65% in size
HepG2 tox-2 = qHTS for Inhibitors of TGF-b: Cytotox Counterscreen for Cherry Picks. actives 27% (n = 1,600). AID 720535, 2013. HepG2 CAGA-GFP viability, ATP luminescence, 18 h; cells stimulated with TGF-beta, 500 pg/mL. shares compounds with TGFb inhibitor. Potency, µM (titrated, usually from 46.1 µM), for the others: at the top dose activity, negative = cytotoxicity, hits mostly inhibitors; note: % is set by controls: 0 for no effect and ±100 for the full control effect; nearly all actives have a fitted effect of over 70% in size
CCL64 TGFb inh = qHTS for Inhibitors of TGF-b: CCL64 Cells Orthogonal Assay for Cherry Picks; actives 41% (n = 1,600); Potency, µM (highest dose often 46.1 µM), without a hit: at the top dose activity, negative = inhibition, actives largely listed as inhibitors; shares compounds with TGFb inhibitor; CCL64 CAGA-GFP reporter, TGF-b stimulated, GFP fluorescence, 18 h; note: nearly all actives have a fitted effect of over 65% in size
TGFb COP inh = qHTS for Inhibitors of TGF-b: Hit Validation in HepG2 Cells using COP promoter; Potency, µM (series often up to 46.1 µM), for the others: top-dose activity, negative = inhibition, most hits filed as inhibitors; actives 3% (n = 1,600); shares compounds with TGFb inhibitor; HepG2 COP-GFP TGF-b reporter, GFP fluorescence, 18 h; cells stimulated by added recombinant TGF-beta; AID 720537, 2013; note: nearly all actives have a fitted effect of over 70% in size
* marks the source's active call; other numbers are inactive results; i = inactive; ? = inconclusive; . = no result given. Calls come from the whole dose curve; as a rule, active = well fitted curve in the direction sought with a large enough effect; inconclusive = small, poorly fitted or top-dose-only effect, or another doubt; inactive = no such curve, though single readings can be large; an effect the other way counts as inactive or inconclusive. Potency is the fitted concentration of half-maximal effect.

SMILES	Nrf2 block	S2 tox	TGFb inhibitor	A549 tox	ATXN2 expr inh	HepG2 tox-1	TGFb confirm	HepG2 tox-2	CCL64 TGFb inh	TGFb COP inh
CCOC(=O)C1CCN(C(=O)c2ccc(C)o2)CC1	-2%	?	-20%	3%	3%	-16%	.	.	.	.
CCN(Cc1ccccc1)c1ccc(Br)cn1	23%	.	.	7%	.	.	.	.	.	.
Clc1ccc(NCc2cccnc2)cc1	-18%	i	1%	1%	-11%	22%	.	.	.	.
CC(C)(C)OC(=O)N1CCC(c2c(C(=O)NCc3ccccc3)cnn2-c2ccccc2)CC1	-20%	.	-14%	-2%	.	13%	.	.	.	.
COc1ccc(/C=C2/CCC(CN3CCOCC3)C2=O)cc1 (centres undefined)	2%	?	5µM*	-4%	6.7µM*	11µM*	4.6µM*	3.7µM*	4.6µM*	16µM*
COc1cc(C(=O)NCC(c2ccc(F)cc2)N2CCOCC2)ccc1OCc1ccccc1Cl (centres undefined)	-20%	i	20µM*	2%	-9%	-16%	?	?	?	68%
CC(C)N1CC2=C(OC(N)=C(C#N)C2c2cccnc2)/C(=C/c2cccnc2)C1 (centres undefined)	3%	i	-3%	0%	-20%	-19%	.	.	.	.
C=C(C(=O)c1ccccc1)C(CC(=O)c1ccccc1)c1ccccc1 (centres undefined)	23µM*	?	13µM*	?	25µM*	4%	9.2µM*	10µM*	9.2µM*	-17%
O=C(Nc1ccc2nc3n(c(=O)c2c1)CCCCC3)c1c(F)ccc([N+](=O)[O-])c1F	11%	.	5µM*	?	7.1µM*	11µM*	2.6µM*	2.6µM*	4.1µM*	8.2µM*
O=S(=O)(c1ccccc1)N1CCN(CCc2ccccc2)CC1	?	i	-15%	0%	-7%	-2%	.	.	.	.
Cc1cccc(-n2cc(CN(C)Cc3nccn3C)c(-c3cccc(F)c3)n2)c1	?	?	-23%	-3%	.	-14%	.	.	.	.
Oc1ccc(C[C@H]2CNC(=S)N2C[C@H]2CCCN2C[C@H](Cc2ccccc2)N2C[C@H](Cc3ccc(O)cc3)N(CCc3ccccc3)C2=S)cc1	.	?	7.1µM*	.	?	2%	6.5µM*	?	3.7µM*	48%
CCOC(=O)C1=C(CC)Nc2ccccc2N=C1NC(=O)Nc1ccc(Cl)c(Cl)c1	?	?	7.1µM*	?	?	-36%	18µM*	?	6.5µM*	81%
